PubChem BioAssay (Tox21)
Values without a mark were called inactive. Results filed as inconclusive are left out. Where a call stands in place of a potency, no number is given. The source made the active and inactive calls. Unless noted, the call rests on the fitted dose curve.

Key:
[1] = Nuclear factor erythroid 2-related factor 2/antioxidant responsive element (Nrf2/ARE) small molecule agonists: qHTS cell viability counter screen in human keratinocytes (AID 1919968; active means well fitted curve in the direction sought with a large enough effect in the repeat runs; an effect the other way counts as inactive or inconclusive; further: nearly all actives have a fitted effect of over 55% in size); conditions: KeratinoSens HaCaT ARE cells viability, CellTiter-Fluor, 24 h; series mostly up to 92.4 µM
Summary of the method: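 In human HaCaT keratinocytes stably expressing an ARE-driven luciferase, compound exposure lasted 23 h at 37 C under 5% CO2. Viable cells are quantified with a protease-based fluorogenic reagent (CellTiter-Fluor) read 1 h after addition.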

[2] = Nuclear factor erythroid 2-related factor 2/antioxidant responsive element (Nrf2/ARE) small molecule agonists: luciferase reporter gene qHTS assay in human keratinocytes (AID 1919969); conditions: KeratinoSens HaCaT ARE-luciferase, luminescence, 24 h; series mostly up to 92.4 µM; further: nearly all actives have a fitted effect of over 35% in size
[3] = target: Gonadotropin-releasing hormone receptor (Homo sapiens) (UniProt P30968); test: Human gonadotropin-releasing hormone receptor (GnRHR) small molecule agonists, calcium flux assay in GnRHR-HEK293 cells (AID 1920063); conditions: calcium flux fluorescence, agonist mode; series mostly up to 57.6 µM; further: nearly all actives have a fitted effect of over 35% in size
Summary of the method: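 Intracellular calcium rise is the read-out: engineered human GnRHR HEK293 cells, dye-loaded, are exposed to DMSO-dissolved compounds and fluorescence at Ex/Em 480/540 is tracked for 3 min.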

[4] = target: KiSS-1 receptor (Homo sapiens) (UniProt Q969F8); test: Human kisspeptin (KISS1R) small molecule agonists, calcium flux assay in KISS1R-HEK293 cells (AID 1920064; active means well fitted curve in the direction sought with a large enough effect in the repeat runs; an effect the other way counts as inactive or inconclusive); conditions: KISS1R-HEK293, calcium flux fluorescence, agonist; series mostly up to 76.8 µM
Summary of the method: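 Concentration-response testing used 15 concentrations in triplicate on human KISS1R-expressing HEK293 cells. Calcium-dependent fluorescence (Ex/Em 480/540) was followed kinetically for 3 min after compound transfer.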

[5] = G protein-coupled receptor (GPCR) small molecule agonists, calcium flux assay: HEK293 wild type cell line counter screen (AID 1920065); conditions: HEK293 WT calcium flux, fluorescence, agonist mode; series mostly up to 57.6 µM
Summary of the method: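 Fluorescence intensity signals activation. After overnight (18 h) culture and a 1 h calcium dye load at 37 C, compounds are added by pin tool and the plate read at 480/540 nm for 3 min in 1 s steps.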

[6] = p53 small molecule agonists, cell-based qHTS assay with rat liver microsomes (AID 1963578); conditions: HCT-116 p53RE-bla, beta-lactamase ratio, 16 h; series mostly up to 66 µM
Summary of the method: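 Agonist mode in p53RE-bla reporter cells, with compounds co-incubated 16 h at 37 C alongside 0.5 mg/mL rat liver microsomes and 0.5 mg/mL NADPH (final), followed by a 2 h LiveBLAzer detection step.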

[7] = p53 small molecule agonists, cell-based qHTS assay with human liver microsomes: qHTS cell viability counter screen (AID 1963579); conditions: p53RE-bla HCT-116 viability, ATP luminescence, 16 h, HLM; series mostly up to 66 µM; further: nearly all actives have a fitted effect of over 45% in size
Summary of the method: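 Metabolically activated exposure: compounds, human liver microsomes and NADPH (0.5 mg/mL final apiece) were added to p53RE-bla cells seeded 5 h earlier, left 16 h at 37 C, and then assessed for viability by CellTiter-Glo luminescence.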

[8] = p53 small molecule agonists, cell-based qHTS assay with rat liver microsomes: qHTS cell viability counter screen (AID 1963580); conditions: p53RE-bla HCT-116 + rat microsomes, ATP viability, 16 h; series mostly up to 66 µM; further: nearly all actives have a fitted effect of over 45% in size
Summary of the method: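 Luminescent ATP readout (CellTiter-Glo, 30 min at room temperature) reports viability of p53RE-bla HCT-116 cells after 16 h at 37 C with test compounds under metabolic activation by rat liver microsomes and NADPH at 0.5 mg/mL final each.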

[9] = p53 small molecule agonists, cell-based qHTS assay: qHTS cell viability counter screen (AID 1963581); conditions: p53RE-bla HCT-116 viability, ATP luminescence, 16 h; series mostly up to 66 µM; further: nearly all actives have a fitted effect of over 45% in size
Summary of the method: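 Luminescence from CellTiter-Glo, reflecting ATP content, serves as the cytotoxicity measure; it is taken after the 2 h reporter substrate step in HCT-116 p53RE-bla cells dosed for 16 h at 37 C.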

[10] = p53 small molecule agonists, cell-based qHTS assay (AID 1963582; active means well fitted activation curve with a large enough effect in the signal ratio in the repeat runs, not every such curve was filed as active; the % refers to the signal ratio); conditions: HCT-116 p53RE-bla reporter, beta-lactamase FRET ratio, 16 h; series mostly up to 66 µM
Summary of the method: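 After plating, p53RE-bla cells sat 5 h in the incubator; compounds or DMSO vehicle were pinned in; a 16 h incubation at 37 C followed; FRET substrate was added and, 2 h later at RT, fluorescence was measured.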

[11] = target: 5-hydroxytryptamine receptor 2A (Homo sapiens) (UniProt P28223); test: 5-hydroxytryptamine receptor 2A (HTR2A) small molecule antagonists, cell-based qHTS assay (AID 1963586); conditions: HTR2A-CHO cells, DOI-induced calcium flux, fluorescence; series mostly up to 61.5 µM; further: nearly all actives have a fitted effect of over 45% in size
Summary of the method: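 CHO cells stably expressing human HTR2A were plated for 18 h at 37 C, then loaded with calcium dye for 1 h. Compounds were preincubated 5 min at room temperature before DOI (4 nM solution) was added. Kinetic fluorescence was read for 3 min.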

[12] = target: 5-hydroxytryptamine receptor 2A (Homo sapiens) (UniProt P28223); test: 5-hydroxytryptamine receptor 2A (HTR2A) small molecule agonists, cell-based qHTS assay (AID 1963587); conditions: HTR2A-CHO cells, calcium flux fluorescence, agonist mode; series mostly up to 76.8 µM; further: nearly all actives have a fitted effect of over 30% in size
Summary of the method: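 HTR2A-CHO cells, plated 18 h at 37 C/5% CO2, dye-loaded 1 h at 37 C; compounds in DMSO added by pin tool (agonist mode). Intracellular calcium flux read as kinetic fluorescence on FDSS over 2 min at 1 s intervals.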

[13] = target: Muscarinic acetylcholine receptor M1 (Homo sapiens) (UniProt P11229); test: Cholinergic receptor muscarinic 1 (CHRM1) small molecule antagonists, cell-based qHTS assay (AID 1963588); conditions: CHRM1-CHO antagonist mode, calcium flux fluorescence; series mostly up to 61.5 µM; further: nearly all actives have a fitted effect of over 40% in size; further: potency means the concentration at half of the fitted maximal effect
Summary of the method: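 Compounds were tested at 15 concentrations in three independent runs. Dye-loaded CHRM1-CHO cells were exposed 5 min at room temperature before stimulation by acetylcholine added at 50nM. Intracellular calcium was read kinetically on FDSS for 3 min.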

[14] = target: Muscarinic acetylcholine receptor M1 (Homo sapiens) (UniProt P11229); test: Cholinergic receptor muscarinic 1 (CHRM1) small molecule agonists, cell-based qHTS assay (AID 1963589); conditions: CHRM1-CHO cells, agonist mode, calcium flux fluorescence; series mostly up to 76.8 µM; further: nearly all actives have a fitted effect of over 35% in size
Summary of the method: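 Fluorescent calcium dye reports M1 activation in stably transfected CHO cells. Compounds, 15 concentrations, added after 1 h dye loading at 37 C; kinetic reading at 1 sec intervals.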

[15] = cAMP Responsive Elements (CRE) small molecule agonists, cell-based qHTS assay (AID 1963590); conditions: CRE-bla HEK293T, beta-lactamase FRET ratio, 3 h; series mostly up to 92.4 µM
Summary of the method: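 Compound exposure lasted 3 h at 37 C/5% CO2 in CRE-bla HEK 293T cells grown in assay medium with 10% dialyzed FBS and 25 mM HEPES. Reporter signal came from LiveBLAzer B/G FRET substrate, 2 h, room temperature.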

[16] = cAMP Responsive Elements (CRE) small molecule antagonists, cell-based qHTS assay (AID 1963591; active means well fitted inhibition curve with a large enough effect in the signal ratio in the repeat runs, not every such curve was filed as active; the % refers to the signal ratio); conditions: CRE-bla HEK293T, beta-lactamase FRET ratio; series mostly up to 92.4 µM
Summary of the method: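 Stimulation used NKH477 at a final 0.25 uM for 3 h in compound-treated CRE-bla HEK293T cells, seeded 18 h beforehand. Reporter activity was measured with LiveBLAzer B/G FRET substrate after 2 h at room temperature.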

[17] = target: Beta-2 adrenergic receptor (Homo sapiens) (UniProt P07550); test: Adrenergic beta2 receptor (ADRB2) small molecule antagonists, cell-based qHTS assay (AID 1963592); conditions: CHO-ADRB2 cells, isoproterenol-stimulated cAMP HTRF ratio, 0.5 h; series mostly up to 92.4 µM; further: nearly all actives have a fitted effect of over 50% in size
Summary of the method: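 Assay format: CHO-ADRB2 cells, 18-20hr seeding at 37C/5% CO2, then compound plus 1nM isoproterenol agonist mix for 0.5hr RT. Homogeneous time-resolved fluorescence cAMP detection after 1hr, expressed as 665/615 nm ratio.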

[18] = target: D(2) dopamine receptor (Homo sapiens) (UniProt P14416); test: Dopamine D2 receptor (DRD2) small molecule antagonists, cell-based qHTS assay (AID 1963595; active means well fitted inhibition curve with a large enough effect in the signal ratio in the repeat runs, with a control signal flat; the % refers to the signal ratio; further: potency means the concentration at half of the fitted maximal effect); conditions: HEK293-DRD2 cAMP HTRF antagonist mode; series mostly up to 92.4 µM
Summary of the method: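 Stable D2 receptor HEK293 line, 24 h after seeding. Compound preincubated 10 min, then quinpirole (12 nM) with forskolin analogue NKH477 (200 nM), 30 min, room temperature. Detection by time-resolved FRET of cAMP.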

[19] = target: D(2) dopamine receptor (Homo sapiens) (UniProt P14416); test: Dopamine D2 receptor (DRD2) small molecule agonists, cell-based qHTS assay (AID 1963594); conditions: HEK293-DRD2 cAMP HTRF, agonist mode, 30 min; series mostly up to 92.4 µM; further: nearly all actives have a fitted effect of over 35% in size
Summary of the method: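 HEK293 cells stably expressing DRD2 were cultured 24 h at 37 C, then given Ro20-1724 (0.1 mM final) and compounds for 10 min at room temperature. NKH477 (200nM) was then added for 30 min. cAMP was read by HTRF.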

Gonadotropin-releasing hormone receptor (Homo sapiens), sequence (P30968 whole entry, looked up): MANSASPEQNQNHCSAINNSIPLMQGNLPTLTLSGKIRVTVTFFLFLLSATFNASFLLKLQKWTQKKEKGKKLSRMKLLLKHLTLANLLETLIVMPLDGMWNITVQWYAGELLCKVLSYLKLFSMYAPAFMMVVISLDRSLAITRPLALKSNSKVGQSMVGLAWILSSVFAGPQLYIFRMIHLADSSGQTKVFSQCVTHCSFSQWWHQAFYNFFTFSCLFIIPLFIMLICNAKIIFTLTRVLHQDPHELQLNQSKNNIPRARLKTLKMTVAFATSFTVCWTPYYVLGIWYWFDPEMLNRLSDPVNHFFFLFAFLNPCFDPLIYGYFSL
Muscarinic acetylcholine receptor M1 (Homo sapiens), sequence (P11229 whole entry, looked up): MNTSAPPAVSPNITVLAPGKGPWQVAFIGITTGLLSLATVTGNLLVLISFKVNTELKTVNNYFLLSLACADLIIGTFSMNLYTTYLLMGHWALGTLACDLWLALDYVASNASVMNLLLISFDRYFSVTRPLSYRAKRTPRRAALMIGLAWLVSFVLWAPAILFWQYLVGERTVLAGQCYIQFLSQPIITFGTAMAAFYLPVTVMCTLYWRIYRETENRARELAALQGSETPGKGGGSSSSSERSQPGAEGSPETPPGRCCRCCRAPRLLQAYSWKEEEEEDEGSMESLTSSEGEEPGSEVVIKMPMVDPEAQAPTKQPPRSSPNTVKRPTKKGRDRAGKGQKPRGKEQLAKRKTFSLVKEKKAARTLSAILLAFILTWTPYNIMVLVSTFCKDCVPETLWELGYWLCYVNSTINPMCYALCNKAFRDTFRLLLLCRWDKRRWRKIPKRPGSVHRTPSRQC
5-hydroxytryptamine receptor 2A (Homo sapiens), sequence (P28223 whole entry, looked up): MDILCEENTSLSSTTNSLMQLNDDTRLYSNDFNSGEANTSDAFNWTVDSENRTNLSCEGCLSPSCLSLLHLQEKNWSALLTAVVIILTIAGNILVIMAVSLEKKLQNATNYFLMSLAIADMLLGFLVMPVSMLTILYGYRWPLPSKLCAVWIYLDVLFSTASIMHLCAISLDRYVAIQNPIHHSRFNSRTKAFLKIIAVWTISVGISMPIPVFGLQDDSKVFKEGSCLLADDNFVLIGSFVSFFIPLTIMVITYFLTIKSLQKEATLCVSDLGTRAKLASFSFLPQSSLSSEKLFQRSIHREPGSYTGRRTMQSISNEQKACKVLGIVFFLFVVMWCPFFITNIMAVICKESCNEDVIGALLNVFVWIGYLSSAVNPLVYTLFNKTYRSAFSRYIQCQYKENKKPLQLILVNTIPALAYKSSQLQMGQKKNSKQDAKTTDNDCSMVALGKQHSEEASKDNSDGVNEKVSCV
KiSS-1 receptor (Homo sapiens), sequence (Q969F8 whole entry, looked up): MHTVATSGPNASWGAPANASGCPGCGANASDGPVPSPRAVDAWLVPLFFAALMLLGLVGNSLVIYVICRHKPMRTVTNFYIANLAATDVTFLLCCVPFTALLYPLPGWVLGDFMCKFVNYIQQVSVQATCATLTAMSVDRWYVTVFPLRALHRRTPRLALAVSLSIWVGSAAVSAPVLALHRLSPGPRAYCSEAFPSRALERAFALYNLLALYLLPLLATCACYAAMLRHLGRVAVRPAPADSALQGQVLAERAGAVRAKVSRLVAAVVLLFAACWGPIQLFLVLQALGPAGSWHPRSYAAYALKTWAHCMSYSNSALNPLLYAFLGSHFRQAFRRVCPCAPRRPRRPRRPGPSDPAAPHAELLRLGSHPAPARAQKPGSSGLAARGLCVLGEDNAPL
D(2) dopamine receptor (Homo sapiens), sequence (P14416 whole entry, looked up): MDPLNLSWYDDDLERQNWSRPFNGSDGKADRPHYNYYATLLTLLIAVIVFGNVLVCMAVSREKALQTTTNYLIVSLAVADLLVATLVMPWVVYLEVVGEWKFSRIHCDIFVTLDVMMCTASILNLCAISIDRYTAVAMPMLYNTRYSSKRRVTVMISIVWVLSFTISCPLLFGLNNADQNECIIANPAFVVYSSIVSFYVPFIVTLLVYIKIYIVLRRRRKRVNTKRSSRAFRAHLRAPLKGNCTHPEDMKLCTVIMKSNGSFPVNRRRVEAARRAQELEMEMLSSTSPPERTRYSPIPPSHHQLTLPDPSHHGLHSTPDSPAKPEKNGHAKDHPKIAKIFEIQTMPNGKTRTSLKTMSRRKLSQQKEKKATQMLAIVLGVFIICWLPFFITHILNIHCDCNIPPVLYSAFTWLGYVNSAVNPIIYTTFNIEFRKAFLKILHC
Beta-2 adrenergic receptor (Homo sapiens), sequence (P07550 whole entry, looked up): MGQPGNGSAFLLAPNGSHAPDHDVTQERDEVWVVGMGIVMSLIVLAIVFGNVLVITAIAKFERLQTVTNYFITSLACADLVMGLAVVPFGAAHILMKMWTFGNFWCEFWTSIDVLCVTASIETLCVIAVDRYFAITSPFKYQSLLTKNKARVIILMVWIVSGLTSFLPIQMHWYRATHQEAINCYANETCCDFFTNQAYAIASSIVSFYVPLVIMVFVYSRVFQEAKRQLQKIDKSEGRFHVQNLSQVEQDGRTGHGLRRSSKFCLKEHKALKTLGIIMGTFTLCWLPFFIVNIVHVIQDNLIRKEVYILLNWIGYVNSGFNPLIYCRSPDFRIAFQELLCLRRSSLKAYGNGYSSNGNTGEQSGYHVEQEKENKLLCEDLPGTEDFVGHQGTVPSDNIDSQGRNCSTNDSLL

## N#CCc1ccccc1[N+](=O)[O-]
[1]
  Potency: inactive
[2]
  Potency: inactive
[3]
  Potency: inactive
[4]
  outcome: inactive
[5]
  outcome: inactive
[6]
  Potency: inactive
[7]
  Potency: inactive
[8]
  Potency: inactive
[9]
  Potency: inactive
[10]
  Potency: inactive
[11]
  Potency: inactive
[12]
  Potency: inactive
[13]
  Potency: inactive
[14]
  Potency: inactive
[15]
  Potency: inactive
[16]
  Potency: inactive
[17]
  Potency: inactive
[18]
  Potency: inactive

## CCN1CCN(c2cc(-c3ccc(F)cc3)c3c(n2)CCCCCC3)CC1
[1]
  activity change, negative = cytotoxicity: -1.5% [at 19 µM]
[2]
  activity, positive = activation: -2.3% [at 19 µM]
[3]
  activity change: 17.8% [at 11.8 µM, active compounds read high]
[4]
  activation: 8.32% [at 15.8 µM]
[5]
  activation: -0.133% [at 11.8 µM]
[6]
  activation: -1.02% [at 13.6 µM]
[7]
  activity change, negative = cytotoxicity: 11.2% [at 13.5 µM]
[8]
  activity change, negative = cytotoxicity: 0.85% [at 13.5 µM]
[9]
  activity change, negative = cytotoxicity: 1.98% [at 13.5 µM]
[10]
  activation: -0.331% [at 13.5 µM]
[12]
  activation: -5.11% [at 15.9 µM]
[13]
  Potency: 31.7 nM (active)
[14]
  activation: 2.2% [at 15.8 µM]
[16]
  activity change, negative = inhibition: 1.59% [at 18.9 µM]
[17]
  activity change, negative = inhibition: -12.5% [at 19 µM]
[18]
  Potency: 32.6 nM (active)

## C#CC(C)N(C)C(=O)Nc1ccc(Cl)cc1 (stereo not drawn)
[1]
  Potency: inactive
[2]
  Potency: inactive
[3]
  Potency: inactive
[4]
  outcome: inactive
[5]
  outcome: inactive
[6]
  Potency: inactive
[7]
  Potency: inactive
[8]
  Potency: inactive
[9]
  Potency: inactive
[10]
  Potency: inactive
[12]
  Potency: inactive
[13]
  Potency: inactive
[14]
  Potency: inactive
[15]
  Potency: inactive
[19]
  Potency: inactive
[18]
  Potency: inactive

## C=CC(=O)OCCCl
[1]
  Potency: inactive
[2]
  Potency: inactive
[3]
  Potency: inactive
[4]
  outcome: inactive
[5]
  outcome: inactive
[6]
  Potency: inactive
[7]
  Potency: inactive
[8]
  Potency: inactive
[9]
  Potency: inactive
[10]
  Potency: inactive
[11]
  Potency: inactive
[12]
  Potency: inactive
[13]
  Potency: inactive
[14]
  Potency: inactive
[15]
  Potency: inactive
[16]
  Potency: inactive
[19]
  Potency: inactive
[18]
  Potency: inactive

## COC(=O)c1c(C)cc(O)c(C)c1O
[1]
  Potency: inactive
[2]
  Potency: inactive
[3]
  Potency: inactive
[4]
  outcome: inactive
[5]
  outcome: inactive
[6]
  Potency: inactive
[7]
  Potency: inactive
[8]
  Potency: inactive
[9]
  Potency: inactive
[10]
  Potency: inactive
[11]
  Potency: inactive
[12]
  Potency: inactive
[13]
  Potency: inactive
[14]
  Potency: inactive
[15]
  Potency: inactive
[16]
  Potency: inactive
[19]
  Potency: inactive
[18]
  Potency: inactive

## CCCCCC(=O)OCCc1ccccc1
[1]
  Potency: inactive
[2]
  Potency: inactive
[3]
  Potency: inactive
[4]
  outcome: inactive
[5]
  outcome: inactive
[6]
  Potency: inactive
[7]
  Potency: inactive
[8]
  Potency: inactive
[9]
  Potency: inactive
[10]
  Potency: inactive
[11]
  Potency: inactive
[12]
  Potency: inactive
[13]
  Potency: inactive
[14]
  Potency: inactive
[15]
  Potency: inactive
[16]
  Potency: inactive
[18]
  Potency: inactive
